Data: the supplement of paper PMC8253809

These molecules were tested on HGGX6 (H3.3 G34R paediatric high-grade glioma line) (assay: growth inhibition (% activity, log2 RLU normalised to DMSO / staurosporine); higher = more growth inhibition). Conditions: 33 µM.
In short: (§1)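 For each approved drug, the growth-inhibition value is the replicate median of per-plate normalised CellTiter-Glo data. Luminescence was log2-transformed and expressed as % activity between solvent and positive control wells. Drugs were applied in triplicate at a single final concentration of about 33 μM for 7 days at 37 °C, 5% CO2 to pHGG cell lines and H9-derived neural stem cells.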

SMILES | growth inhibition [%]
Cc1cc(C(C)(C)C)cc(C)c1CC1=NCCN1 | -4.11
Cc1ccc(-c2cc(C(F)(F)F)nn2-c2ccc(S(N)(=O)=O)cc2)cc1 | -1.39
CC[C@@H]([C@H](C)O)n1ncn(-c2ccc(N3CCN(c4ccc(OC[C@@H]5CO[C@@](Cn6cncn6)(c6ccc(F)cc6F)C5)cc4)CC3)cc2)c1=O | -1.15
O=C1CCc2ccc(OCCCCN3CCN(c4cccc(Cl)c4Cl)CC3)cc2N1 | 3.13
CC(C)(C#N)c1cc(Cn2cncn2)cc(C(C)(C)C#N)c1 | 1.21

What follows are molecules tested on HNSC in the same assay as above. Conditions: 33 µM.
In short: as §1

SMILES | growth inhibition [%]
CCCNC(C)C(=O)Nc1ccccc1C (stereo not drawn) | -2.37
NS(=O)(=O)c1cc2c(cc1Cl)NCNS2(=O)=O | -1.69
CCCNC(C)C(=O)Nc1c(C)csc1C(=O)OC (stereo not drawn) | 5.64
C[C@@H](O)[C@H]1C(=O)N2C(C(=O)O)=C(S[C@@H]3CN[C@H](C(=O)N(C)C)C3)[C@H](C)[C@H]12 | 4.4
O=C(O)c1cc(/N=N/c2ccc(S(=O)(=O)Nc3ccccn3)cc2)ccc1O | -0.205
CN1C(CCl)Nc2cc(Cl)c(S(N)(=O)=O)cc2S1(=O)=O (stereo not drawn) | 1.19
COc1ccc2cc1Oc1ccc(cc1)C[C@H]1c3c(cc4c(c3Oc3cc5c(cc3OC)CCN(C)[C@@H]5C2)OCO4)CCN1C | 3.27
CCN1CCN(C(=O)N[C@@H](C(=O)N[C@@H]2C(=O)N3[C@@H]2SC(C)(C)[C@@H]3C(=O)O)c2ccccc2)C(=O)C1=O | -1.83
COc1ccc(C2C(=O)c3ccccc3C2=O)cc1 | 2.05
[Na+].[Na+].[Na+].[O]=[V]([O-])([O-])[O-] | -0.354
Cc1noc(NS(=O)(=O)c2ccc(N)cc2)c1C | 29.4
N#C[C@@H]1CCCN1C(=O)CNC12CC3CC(CC(O)(C3)C1)C2 | 14.2
Oc1ccc(OCc2ccccc2)cc1 | 10.9
CN(C)c1ccc(C(=C2C=CC(=[N+](C)C)C=C2)c2ccc(N(C)C)cc2)cc1 | 72.2
C[C@@H](O[C@H]1OCCN(Cc2n[nH]c(=O)[nH]2)[C@H]1c1ccc(F)cc1)c1cc(C(F)(F)F)cc(C(F)(F)F)c1 | 8.95
Cc1c(C(=O)NN2CCCCC2)nn(-c2ccc(Cl)cc2Cl)c1-c1ccc(Cl)cc1 | 11.7
Cc1nnc(C(=O)NC(C)(C)c2nc(C(=O)NCc3ccc(F)cc3)c(O)c(=O)n2C)o1 | 4.29
Cn1c(=O)c2[nH]cnc2n(C)c1=O | -5.61
CCCCCCCCCCCCCCCCCCCCCCO | 1.03
CC(C(=O)O)c1ccc(-c2ccccc2)c(F)c1 (stereo not drawn) | 0.919

SMILES | growth inhibition [%]
NC(N)=Nc1nc(CSCC/C(N)=N/S(N)(=O)=O)cs1 | -0.722
Nc1ccn(C[C@@H](CO)OCP(=O)(O)O)c(=O)n1 | 3.12
N[C@@H]1CN(c2c(F)cc3c(=O)c(C(=O)O)cn([C@@H]4C[C@@H]4F)c3c2Cl)CC12CC2 | 0.64
C=Cc1c(C)c2cc3nc(cc4[nH]c(cc5nc(cc1[nH]2)C(C)=C5CCC(=O)O)c(CCC(=O)OC)c4C)C1(C)C3=CC=C(C(=O)OC)C1C(=O)OC (stereo not drawn) | 2.35
N=c1nc(N2CCCCC2)cc(N)n1O | 1.05
CC(=O)OCC(=O)[C@@]1(O)[C@H](C)C[C@H]2[C@@H]3CCC4=CC(=O)C=C[C@]4(C)[C@@]3(F)[C@@H](O)C[C@@]21C | 2.34
Cc1ccc2c(Cl)cc(Cl)c(O)c2n1 | 46
CCOC(=O)C1=C[C@@H](OC(CC)CC)[C@H](NC(C)=O)[C@@H](N)C1 | 0.516
O=c1cc[nH]c(=O)[nH]1 | -1.21
CC(C[N+](C)(C)C)OC(N)=O (stereo not drawn) | -4.04
Cc1cccc(N(C)C(=S)Oc2ccc3ccccc3c2)c1 | -3.49
O=C1c2c(O)ccc(O)c2C(=O)c2c(NCCNCCO)ccc(NCCNCCO)c21 | 62.7
CCN1CCCC1CNC(=O)c1cc(S(N)(=O)=O)ccc1OC (stereo not drawn) | 1.32
O=C1O[C@H]([C@@H](O)CO)C([O-])=C1O.[Na+] | 6.78
Cc1cc(C(C)(C)C)cc(C)c1CC1=NCCN1 | 2.45
Cc1ccc(-c2cc(C(F)(F)F)nn2-c2ccc(S(N)(=O)=O)cc2)cc1 | 0.519
CC[C@@H]([C@H](C)O)n1ncn(-c2ccc(N3CCN(c4ccc(OC[C@@H]5CO[C@@](Cn6cncn6)(c6ccc(F)cc6F)C5)cc4)CC3)cc2)c1=O | -2.54
O=C1CCc2ccc(OCCCCN3CCN(c4cccc(Cl)c4Cl)CC3)cc2N1 | 22
CC(C)(C#N)c1cc(Cn2cncn2)cc(C(C)(C)C#N)c1 | 2.39

What follows are molecules tested on SUDIPGIV (diffuse intrinsic pontine glioma line) in the same assay as above. Conditions: 33 µM.
In short: as §1

SMILES | growth inhibition [%]
CCCNC(C)C(=O)Nc1ccccc1C (stereo not drawn) | -1.79
NS(=O)(=O)c1cc2c(cc1Cl)NCNS2(=O)=O | -0.42
CCCNC(C)C(=O)Nc1c(C)csc1C(=O)OC (stereo not drawn) | 0.331
C[C@@H](O)[C@H]1C(=O)N2C(C(=O)O)=C(S[C@@H]3CN[C@H](C(=O)N(C)C)C3)[C@H](C)[C@H]12 | -2.08
O=C(O)c1cc(/N=N/c2ccc(S(=O)(=O)Nc3ccccn3)cc2)ccc1O | 0.115
CN1C(CCl)Nc2cc(Cl)c(S(N)(=O)=O)cc2S1(=O)=O (stereo not drawn) | 0.139
COc1ccc2cc1Oc1ccc(cc1)C[C@H]1c3c(cc4c(c3Oc3cc5c(cc3OC)CCN(C)[C@@H]5C2)OCO4)CCN1C | -0.21
CCN1CCN(C(=O)N[C@@H](C(=O)N[C@@H]2C(=O)N3[C@@H]2SC(C)(C)[C@@H]3C(=O)O)c2ccccc2)C(=O)C1=O | -0.166
COc1ccc(C2C(=O)c3ccccc3C2=O)cc1 | -1.32
[Na+].[Na+].[Na+].[O]=[V]([O-])([O-])[O-] | -2.76
Cc1noc(NS(=O)(=O)c2ccc(N)cc2)c1C | -0.587
N#C[C@@H]1CCCN1C(=O)CNC12CC3CC(CC(O)(C3)C1)C2 | 0.0993
Oc1ccc(OCc2ccccc2)cc1 | -2.99
CN(C)c1ccc(C(=C2C=CC(=[N+](C)C)C=C2)c2ccc(N(C)C)cc2)cc1 | 43.1
C[C@@H](O[C@H]1OCCN(Cc2n[nH]c(=O)[nH]2)[C@H]1c1ccc(F)cc1)c1cc(C(F)(F)F)cc(C(F)(F)F)c1 | 13.5
Cc1c(C(=O)NN2CCCCC2)nn(-c2ccc(Cl)cc2Cl)c1-c1ccc(Cl)cc1 | -1.46
Cc1nnc(C(=O)NC(C)(C)c2nc(C(=O)NCc3ccc(F)cc3)c(O)c(=O)n2C)o1 | -0.0786
Cn1c(=O)c2[nH]cnc2n(C)c1=O | -0.366
CCCCCCCCCCCCCCCCCCCCCCO | -1.18
CC(C(=O)O)c1ccc(-c2ccccc2)c(F)c1 (stereo not drawn) | -4.24

SMILES | growth inhibition [%]
NC(N)=Nc1nc(CSCC/C(N)=N/S(N)(=O)=O)cs1 | -1.56
Nc1ccn(C[C@@H](CO)OCP(=O)(O)O)c(=O)n1 | 2.09
N[C@@H]1CN(c2c(F)cc3c(=O)c(C(=O)O)cn([C@@H]4C[C@@H]4F)c3c2Cl)CC12CC2 | 0.64
C=Cc1c(C)c2cc3nc(cc4[nH]c(cc5nc(cc1[nH]2)C(C)=C5CCC(=O)O)c(CCC(=O)OC)c4C)C1(C)C3=CC=C(C(=O)OC)C1C(=O)OC (stereo not drawn) | -0.469
N=c1nc(N2CCCCC2)cc(N)n1O | -0.657
CC(=O)OCC(=O)[C@@]1(O)[C@H](C)C[C@H]2[C@@H]3CCC4=CC(=O)C=C[C@]4(C)[C@@]3(F)[C@@H](O)C[C@@]21C | 5.88
Cc1ccc2c(Cl)cc(Cl)c(O)c2n1 | 5.39
CCOC(=O)C1=C[C@@H](OC(CC)CC)[C@H](NC(C)=O)[C@@H](N)C1 | 1.15
O=c1cc[nH]c(=O)[nH]1 | 0.441
CC(C[N+](C)(C)C)OC(N)=O (stereo not drawn) | -1.69
Cc1cccc(N(C)C(=S)Oc2ccc3ccccc3c2)c1 | -3.02
O=C1c2c(O)ccc(O)c2C(=O)c2c(NCCNCCO)ccc(NCCNCCO)c21 | 59.9
CCN1CCCC1CNC(=O)c1cc(S(N)(=O)=O)ccc1OC (stereo not drawn) | 0.319
O=C1O[C@H]([C@@H](O)CO)C([O-])=C1O.[Na+] | -3.14
Cc1cc(C(C)(C)C)cc(C)c1CC1=NCCN1 | 0.0122
Cc1ccc(-c2cc(C(F)(F)F)nn2-c2ccc(S(N)(=O)=O)cc2)cc1 | -5.64
CC[C@@H]([C@H](C)O)n1ncn(-c2ccc(N3CCN(c4ccc(OC[C@@H]5CO[C@@](Cn6cncn6)(c6ccc(F)cc6F)C5)cc4)CC3)cc2)c1=O | -2.62
O=C1CCc2ccc(OCCCCN3CCN(c4cccc(Cl)c4Cl)CC3)cc2N1 | 4.8
CC(C)(C#N)c1cc(Cn2cncn2)cc(C(C)(C)C#N)c1 | -0.235
